Results: paper PMC5540273 (PLoS ONE, 2017)

Experiments:
Conditions in all cases: concentration: 1 μM, replicates: in singlicate; n = 1
FAK = tested on: T1, FAK
T1 construct: gene PTK2

FER = tested on: FER
FES = tested on: FES
FGFR1 = tested on: FGFR1
FGFR2 = tested on: FGFR2
FGFR3 = tested on: FGFR3
FGFR4 = tested on: FGFR4
FGR = tested on: FGR
FLT1 = tested on: FLT1
FLT3-autoinhibited = tested on: FLT3-autoinhibited
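Also: KINOMEscan kinase panel screen.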

| Compound | %Inh (FAK) | %Inh (FER) | %Inh (FES) | %Inh (FGFR1) | %Inh (FGFR2) | %Inh (FGFR3) | %Inh (FGFR4) | %Inh (FGR) | %Inh (FLT1) | %Inh (FLT3-autoinhibited) |
| --- | --- | --- | --- | --- | --- | --- | --- | --- | --- | --- |
| CS(=O)(=O)c1ccc(-c2c(-c3ncn[nH]3)sc(N3CCOCC3)c2C#N)cc1 | 0% | 14% | 42% | 32% | 9% | 5% | 0% | 40% | 13% | 2% |
| COc1ccccc1-c1ccc2c(NC(=O)C3CC3)n[nH]c2n1 [SB-711239] | 0% | 4% | 22% | 0% | 12% | 8% | 10% | 26% | 6% | 0% |
| COC(=O)c1c(-c2ccccc2)c2cc(OC)ccc2c(=O)n1Cc1ccccc1 | 0% | 0% | 22% | 7% | 3% | 3% | 0% | 29% | 0% | 21% |
| Cc1c(O)cccc1Nc1ccnc2ccc(C(F)(F)F)cc12.Cl [GW466413] | 0% | 15% | 0% | 0% | 0% | 0% | 0% | 58% | 28% | 0% |
| COc1cc(Nc2nccc(N3CCC(NC(=O)Nc4cc(C)ccc4C)C3)n2)cc(OC)c1OC (centres unmarked) [GSK1379762] | 0% | 0% | 0% | 5% | 11% | 30% | 0% | 14% | 22% | 0% |
| CC(C)(C)c1ccc(C(=O)Nc2cn3cc(Cl)ccc3n2)cc1 | 0% | 4% | 0% | 12% | 0% | 0% | 0% | 0% | 43% | 0% |
| O=S(=O)(c1ccc(-c2ccnc3[nH]ccc23)cc1)N1CCCC1 [GSK846226] | 0% | 12% | 0% | 0% | 0% | 12% | 2% | 16% | 22% | 8% |
| CC(=O)Nc1nc2cnc(Nc3cc(NC(=O)c4cccc(CCC#N)c4)ccc3C)nc2s1 | 7% | 0% | 17% | 9% | 22% | 17% | 0% | 21% | 30% | 5% |
| COc1ccc(Nc2nccc(NCCNC(=O)Nc3ccccc3F)n2)cc1 [GSK1379901] | 0% | 35% | 26% | 0% | 44% | 6% | 10% | 36% | 32% | 0% |
| Cc1ccc(-c2cc(-c3c[nH]nc3-c3ccccn3)ccn2)cc1 [GW684088] | 0% | 13% | 21% | 0% | 0% | 30% | 9% | 22% | 5% | 22% |
| Cc1cccc(-c2nc(Nc3cccc(C(N)=O)c3)c3ccccc3n2)n1 [GW876019] | 0% | 0% | 25% | 0% | 17% | 1% | 0% | 58% | 42% | 0% |
| COc1cc2ncnc(Nc3ccc4nc(-c5ccccc5)[nH]c4c3)c2cc1OC.Cl [GW282450] | 0% | 42% | 6% | 10% | 0% | 0% | 14% | 14% | 38% | 0% |
| Nc1ncnc2[nH]c(-c3ccccc3)nc12 [AH5015] | 8% | 0% | 8% | 2% | 0% | 25% | 2% | 31% | 2% | 0% |
| CN(C)CCN(C)C(=O)c1cc(-c2ccncc2)c(-c2ccc(Cl)c(O)c2)o1.Cl.Cl [SB-710397] | 0% | 0% | 0% | 0% | 0% | 5% | 0% | 16% | 43% | 0% |
| Cn1ccc2ncnc(Oc3ccc(NC(=O)Nc4ccccc4)cc3)c21 | 8% | 16% | 5% | 14% | 0% | 0% | 11% | 0% | 89% | 48% |
| Cn1ccc2ncnc(Oc3ccc(Nc4nc5ccccc5[nH]4)cc3)c21 | 0% | 0% | 0% | 3% | 0% | 0% | 0% | 9% | 0% | 0% |
| Cc1cccc(-c2nc(Nc3ccncc3)c3ccccc3n2)n1 [GW855857] | 31% | 0% | 13% | 5% | 7% | 2% | 6% | 31% | 0% | 0% |
